# Reference: ChEMBL document CHEMBL3988442, “University of Dundee, Small-Polar-MMV Screening Library” (2021)
# For some assays here: Results with a measured potency or affinity are listed apart.
# Key:
# Set-up in all cases: scale not given: direction of the effect not stated beside the values
# [1] = target: Protein translocase subunit SecA (Escherichia coli (strain K12)) (UniProt P10408); test: Assay to Identify E. coli SecA ATPase Inhibitors; format: functional; details: 30 µM
# [2] = target: T1, Ubiquitin-activating enzyme e1, putative (Leishmania donovani (strain BPK282A1)) (UniProt E9BSI1); test: Leishmania donovani Ubiquitin Activating Enzyme (LdE1); format: functional; details: 30 µM
# T1 sequence (whole entry): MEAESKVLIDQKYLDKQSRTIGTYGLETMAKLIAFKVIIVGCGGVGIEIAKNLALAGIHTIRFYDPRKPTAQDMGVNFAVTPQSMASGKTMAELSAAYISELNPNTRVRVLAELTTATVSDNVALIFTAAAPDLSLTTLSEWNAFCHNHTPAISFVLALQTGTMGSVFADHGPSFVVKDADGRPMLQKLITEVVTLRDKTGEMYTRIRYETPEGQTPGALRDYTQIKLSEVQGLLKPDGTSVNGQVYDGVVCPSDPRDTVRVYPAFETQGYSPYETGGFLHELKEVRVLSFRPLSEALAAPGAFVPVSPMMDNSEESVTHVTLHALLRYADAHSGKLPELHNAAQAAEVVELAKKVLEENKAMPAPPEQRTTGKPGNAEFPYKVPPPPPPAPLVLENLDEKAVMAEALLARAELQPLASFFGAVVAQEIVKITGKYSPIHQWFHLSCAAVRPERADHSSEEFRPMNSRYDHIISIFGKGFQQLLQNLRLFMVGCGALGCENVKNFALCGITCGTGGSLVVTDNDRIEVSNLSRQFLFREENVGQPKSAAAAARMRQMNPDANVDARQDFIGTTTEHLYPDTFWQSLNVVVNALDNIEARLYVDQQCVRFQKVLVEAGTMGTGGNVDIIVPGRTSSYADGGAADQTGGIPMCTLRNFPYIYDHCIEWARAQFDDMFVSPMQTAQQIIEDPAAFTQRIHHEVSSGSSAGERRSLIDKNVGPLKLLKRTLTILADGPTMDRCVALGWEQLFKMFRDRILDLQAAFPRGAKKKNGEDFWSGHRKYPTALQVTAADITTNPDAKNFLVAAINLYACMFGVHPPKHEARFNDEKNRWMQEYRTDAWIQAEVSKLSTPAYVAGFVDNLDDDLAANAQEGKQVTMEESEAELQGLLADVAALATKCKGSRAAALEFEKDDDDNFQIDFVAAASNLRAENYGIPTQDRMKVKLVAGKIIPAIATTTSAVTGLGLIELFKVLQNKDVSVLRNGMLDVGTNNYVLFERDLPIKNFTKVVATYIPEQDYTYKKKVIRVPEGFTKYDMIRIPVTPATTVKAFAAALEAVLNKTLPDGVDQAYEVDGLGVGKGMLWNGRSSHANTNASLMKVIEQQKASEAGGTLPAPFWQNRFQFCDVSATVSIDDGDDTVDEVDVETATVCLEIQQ
# [3] = target: AMP-activated protein kinase, AMPK (Homo sapiens) (UniProt P54646+O43741+P54619+Q9UGJ0+Q9Y478+Q13131+Q9UGI9); test: AMP-dependent Kinase enzyme assay. An in vitro enzyme assay that detects ADP turnover that is directly proportional to AMPK activity. This uses naive AMPK that is activated during the assay with MK-8722; format: functional; details: 30 µM
# [4] = target: Sialic acid-binding Ig-like lectin 9 (Homo sapiens) (UniProt Q9Y336); test: Hs-Siglec9 ALPHAscreen SOP 20170721; details: 10 µM
# Trypanosoma cruzi = test: Trypanosoma cruzi phosphomannomutase and mannose-1-phosphate guanylyltransferase assay; format: functional; details: 10 µM
# [5] = target: T2, Arginase-2, mitochondrial (Homo sapiens) (UniProt P78540); test: in vitro enzyme assay to detect the production of urea directly proportional to the activity of Arginase II; format: functional; details: 33.3 µM; note: in the data most compounds retested in dose-response had high values
# T2 sequence (whole entry): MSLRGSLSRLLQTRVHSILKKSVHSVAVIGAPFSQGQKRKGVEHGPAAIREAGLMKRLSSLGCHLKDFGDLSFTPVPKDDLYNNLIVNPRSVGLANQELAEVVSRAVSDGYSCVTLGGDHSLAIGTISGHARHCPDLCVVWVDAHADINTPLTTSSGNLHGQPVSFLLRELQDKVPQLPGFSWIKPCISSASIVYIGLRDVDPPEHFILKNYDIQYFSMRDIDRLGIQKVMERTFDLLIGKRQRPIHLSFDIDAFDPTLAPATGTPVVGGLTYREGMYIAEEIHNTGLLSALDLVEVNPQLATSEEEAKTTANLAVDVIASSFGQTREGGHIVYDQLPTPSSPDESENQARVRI
# [6] = target: T3, Proteasome subunit beta (Trypanosoma cruzi) (UniProt O96673); test: Trypanosoma cruzi proteasome chymotrypsin-like activity (TcProtChymo) assay.; note: in the data most compounds retested in dose-response had high values; format: functional; details: 9.37 µM
# T3 sequence (whole entry): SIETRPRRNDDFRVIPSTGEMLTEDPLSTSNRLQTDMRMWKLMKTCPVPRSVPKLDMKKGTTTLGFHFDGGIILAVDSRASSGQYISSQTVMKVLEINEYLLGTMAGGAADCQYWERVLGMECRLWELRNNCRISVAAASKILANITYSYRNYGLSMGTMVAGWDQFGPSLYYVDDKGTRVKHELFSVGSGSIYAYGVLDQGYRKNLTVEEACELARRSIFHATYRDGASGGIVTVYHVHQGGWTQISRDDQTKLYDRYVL
# Homo sapiens = species on record: Homo sapiens; test: To identify inhibition of the IFN signalling (Jak-Stat) pathway via expression of an eGFP reporter gene under the control of an IFN-stimulated response element (ISRE) containing MxA promoter.; format: functional; details: 30 µM
# [7] = target: T4, Tyrosyl-tRNA synthetase, putative (Trypanosoma cruzi (strain CL Brener)) (UniProt Q4DSP6); test: Trypanosoma cruzi tyrosyl tRNA synthetase (TcYRS) _High Tyrosine SOP; format: functional; details: 30 µM; note: in the data most compounds retested in dose-response had high values
# T4 sequence (whole entry): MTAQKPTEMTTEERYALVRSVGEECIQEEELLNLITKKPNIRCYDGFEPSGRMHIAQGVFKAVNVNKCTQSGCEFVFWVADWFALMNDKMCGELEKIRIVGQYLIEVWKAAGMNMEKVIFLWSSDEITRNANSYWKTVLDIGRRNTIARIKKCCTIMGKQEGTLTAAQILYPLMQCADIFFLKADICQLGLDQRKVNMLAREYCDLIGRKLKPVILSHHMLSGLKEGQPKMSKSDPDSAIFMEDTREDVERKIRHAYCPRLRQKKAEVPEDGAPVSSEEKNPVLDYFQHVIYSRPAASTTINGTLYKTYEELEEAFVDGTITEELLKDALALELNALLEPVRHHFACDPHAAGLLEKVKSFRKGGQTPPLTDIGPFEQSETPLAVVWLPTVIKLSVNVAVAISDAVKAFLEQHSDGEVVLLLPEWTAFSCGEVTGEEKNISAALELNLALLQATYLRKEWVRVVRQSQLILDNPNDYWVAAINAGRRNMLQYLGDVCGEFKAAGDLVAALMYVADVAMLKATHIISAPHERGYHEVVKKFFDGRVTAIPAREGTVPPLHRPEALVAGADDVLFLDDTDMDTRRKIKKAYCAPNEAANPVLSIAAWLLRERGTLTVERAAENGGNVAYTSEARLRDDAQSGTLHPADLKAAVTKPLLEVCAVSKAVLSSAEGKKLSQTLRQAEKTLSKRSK
# [8] = target: T4, Tyrosyl-tRNA synthetase, putative (Trypanosoma cruzi (strain CL Brener)); test: Trypanosoma cruzi tyrosyl tRNA synthetase (TcYRS) SOP; format: functional; details: 30 µM
# [9] = target: Chromo domain-containing protein 1 (Saccharomyces cerevisiae (strain ATCC 204508 / S288c) (Baker's yeast)) (UniProt P32657); test: ScCHD-1 Enzyme Inhibition Assay; format: functional; details: 30 µM; note: in the data most compounds retested in dose-response had high values
# Chromo domain-containing protein 1 (Saccharomyces cerevisiae (strain ATCC 204508 / S288c) (Baker's yeast)), sequence (P32657 whole entry, the tested form may be a part): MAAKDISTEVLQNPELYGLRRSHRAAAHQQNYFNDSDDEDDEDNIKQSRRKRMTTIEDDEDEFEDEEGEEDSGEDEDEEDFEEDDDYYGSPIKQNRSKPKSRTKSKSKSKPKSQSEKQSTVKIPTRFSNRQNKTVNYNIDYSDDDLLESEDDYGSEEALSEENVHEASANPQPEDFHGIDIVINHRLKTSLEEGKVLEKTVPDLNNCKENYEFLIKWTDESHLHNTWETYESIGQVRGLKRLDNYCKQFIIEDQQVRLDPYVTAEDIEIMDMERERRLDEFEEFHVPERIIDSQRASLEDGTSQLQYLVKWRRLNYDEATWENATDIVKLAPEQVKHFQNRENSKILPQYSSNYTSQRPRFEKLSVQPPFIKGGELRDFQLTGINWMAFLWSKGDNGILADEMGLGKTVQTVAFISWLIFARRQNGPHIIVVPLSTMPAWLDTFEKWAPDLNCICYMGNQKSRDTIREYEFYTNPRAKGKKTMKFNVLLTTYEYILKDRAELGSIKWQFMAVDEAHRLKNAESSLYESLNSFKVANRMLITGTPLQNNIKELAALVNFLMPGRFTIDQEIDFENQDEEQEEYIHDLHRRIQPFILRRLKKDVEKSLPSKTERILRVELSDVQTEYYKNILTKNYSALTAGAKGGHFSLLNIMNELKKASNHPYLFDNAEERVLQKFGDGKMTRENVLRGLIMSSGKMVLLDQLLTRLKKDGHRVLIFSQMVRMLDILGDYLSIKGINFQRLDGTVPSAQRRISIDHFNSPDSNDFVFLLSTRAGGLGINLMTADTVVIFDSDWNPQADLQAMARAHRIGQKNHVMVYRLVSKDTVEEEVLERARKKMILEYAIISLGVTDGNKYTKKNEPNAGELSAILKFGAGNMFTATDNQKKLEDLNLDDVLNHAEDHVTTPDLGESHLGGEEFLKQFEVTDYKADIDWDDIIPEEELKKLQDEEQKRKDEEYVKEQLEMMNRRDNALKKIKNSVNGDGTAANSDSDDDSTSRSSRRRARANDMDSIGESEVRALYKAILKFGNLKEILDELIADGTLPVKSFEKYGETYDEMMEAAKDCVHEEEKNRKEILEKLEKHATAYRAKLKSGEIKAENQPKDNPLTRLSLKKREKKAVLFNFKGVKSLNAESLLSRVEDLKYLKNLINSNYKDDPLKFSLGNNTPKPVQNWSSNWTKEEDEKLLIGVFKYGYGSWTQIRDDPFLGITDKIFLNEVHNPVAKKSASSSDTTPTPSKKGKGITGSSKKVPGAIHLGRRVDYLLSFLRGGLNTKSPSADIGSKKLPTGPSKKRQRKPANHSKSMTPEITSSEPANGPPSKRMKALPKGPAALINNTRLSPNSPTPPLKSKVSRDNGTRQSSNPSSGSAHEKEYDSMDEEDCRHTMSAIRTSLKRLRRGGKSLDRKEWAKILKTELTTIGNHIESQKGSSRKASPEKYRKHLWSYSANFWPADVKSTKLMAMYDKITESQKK
# Protein translocase subunit SecA (Escherichia coli (strain K12)), sequence (P10408 whole entry): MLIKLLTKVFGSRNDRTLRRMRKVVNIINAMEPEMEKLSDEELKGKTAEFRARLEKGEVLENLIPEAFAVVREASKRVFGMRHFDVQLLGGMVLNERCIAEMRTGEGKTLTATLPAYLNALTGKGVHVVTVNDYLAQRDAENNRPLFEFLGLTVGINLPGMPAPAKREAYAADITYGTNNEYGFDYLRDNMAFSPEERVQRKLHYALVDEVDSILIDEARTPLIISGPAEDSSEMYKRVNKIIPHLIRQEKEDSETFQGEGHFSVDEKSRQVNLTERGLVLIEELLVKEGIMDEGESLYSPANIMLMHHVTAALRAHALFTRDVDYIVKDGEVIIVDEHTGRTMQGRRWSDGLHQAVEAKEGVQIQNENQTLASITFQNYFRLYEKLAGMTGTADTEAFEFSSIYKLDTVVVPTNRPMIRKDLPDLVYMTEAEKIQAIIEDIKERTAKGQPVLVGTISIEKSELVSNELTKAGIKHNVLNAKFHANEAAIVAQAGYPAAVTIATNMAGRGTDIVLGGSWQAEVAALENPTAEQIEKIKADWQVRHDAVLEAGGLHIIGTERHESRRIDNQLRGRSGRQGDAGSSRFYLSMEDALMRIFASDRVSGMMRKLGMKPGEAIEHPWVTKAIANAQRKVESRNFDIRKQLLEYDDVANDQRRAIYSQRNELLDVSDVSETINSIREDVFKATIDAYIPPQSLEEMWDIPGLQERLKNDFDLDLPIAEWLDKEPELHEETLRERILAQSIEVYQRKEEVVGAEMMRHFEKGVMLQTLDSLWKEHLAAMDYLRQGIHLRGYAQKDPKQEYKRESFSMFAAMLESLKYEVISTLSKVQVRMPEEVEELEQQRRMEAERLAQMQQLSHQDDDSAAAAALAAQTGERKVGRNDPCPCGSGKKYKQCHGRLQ
# Sialic acid-binding Ig-like lectin 9 (Homo sapiens), sequence (Q9Y336 whole entry): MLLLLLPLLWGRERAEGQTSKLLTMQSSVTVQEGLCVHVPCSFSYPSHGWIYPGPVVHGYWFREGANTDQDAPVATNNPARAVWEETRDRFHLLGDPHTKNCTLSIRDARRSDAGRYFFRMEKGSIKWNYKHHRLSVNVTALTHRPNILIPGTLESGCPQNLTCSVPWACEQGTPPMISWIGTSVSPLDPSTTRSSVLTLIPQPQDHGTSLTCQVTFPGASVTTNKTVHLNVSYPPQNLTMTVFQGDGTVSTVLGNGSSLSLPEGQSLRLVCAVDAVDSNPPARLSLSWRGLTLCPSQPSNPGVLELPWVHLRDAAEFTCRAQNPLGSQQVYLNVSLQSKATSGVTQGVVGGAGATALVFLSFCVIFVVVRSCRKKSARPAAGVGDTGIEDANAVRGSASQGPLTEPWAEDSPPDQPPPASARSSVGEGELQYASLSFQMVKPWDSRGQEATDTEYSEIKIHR
Compound,Percent Effect [1] [%],Percent Effect [2] [%],Percent Effect [3] [%],Percent Effect [4] [%],Percent Effect (Trypanosoma cruzi) [%],Percent Effect [5] [%],Percent Effect [6] [%],Percent Effect (Homo sapiens) [%],Percent Effect [7] [%],Percent Effect [8] [%],Percent Effect [9] [%]
CCc1n[nH]c(C2CN(C(=O)Cn3ccccc3=O)CCO2)n1 (configuration not stated),0.155,16.5,-10.9,-3.88,0.718,6.67,17.1,2.18,3.12,12.7,-24.2
CCN1CCC(CNC(=O)C2(c3cccc(C)c3)CC2)C1 (configuration not stated),-2.88,-1.27,6.26,2.04,-7.69,5.81,10.1,13.3,11.5,15.2,-11.4
O=C(CCC(=O)N1CCCC1c1cccs1)N1CCc2sccc2C1 (configuration not stated),1.64,-8.11,-5.22,4.27,5,-1.6,3.42,19.6,3.45,3.7,-5.21
Cc1nccn1C1CCCN(C(=O)c2ccc(N(C)C)nc2)C1 (configuration not stated),-4.63,7.89,-3.59,3.06,6.26,-1.08,7.36,7.13,7.39,18.5,-0.744
CCOCCn1nc(C)cc1C(=O)N1CCOCC(CO)C1 (configuration not stated),-2.3,18.9,0.311,24.4,7.14,31.9,22.1,1.44,3.7,12.2,-10.6
O=S(=O)(NCc1ccccc1Cn1cncn1)C1CCCC1,-2.89,8.86,4.47,2.98,-3.59,1.5,10.1,5.73,8.33,12.7,-12.6
CCN1CCOC(CNCc2ccccn2)C1 (configuration not stated),-1.35,0,-15.7,4.04,7.19,1.8,-3.64,-4.24,8.37,16.1,-1.88
Cc1ncsc1C(=O)NCCn1nc2ccccn2c1=O,-2.94,13.5,0.246,-6.32,-3.44,2.03,2.51,13.6,8.91,15.8,-7.12
CCc1nc(CN2CCCN(C(=O)C(C)n3ccnc3)CC2)cs1 (configuration not stated),-2.92,5.2,3.99,3.63,3.75,-5.69,21.1,-7.97,5.83,9.76,-4.4
O=C(NCC1CCOCC1)[C@H]1C[C@@H]2CCN(Cc3ccncc3)C[C@@H]2O1,-1.48,-2.67,-3.45,1.78,3.28,-1.25,14,-16.5,1.04,7.5,-5.98
c1cn(Cc2nnc(C3CCN(c4nccs4)CC3)n2C2CC2)cn1,-3.22,16,0.541,19.9,4.77,13,9.59,7.24,7.1,8.64,90.7
O=C(c1ccccc1N1CCOCC1)N1CCCC(n2cccn2)C1 (configuration not stated),-5.13,2.7,-10.8,3.15,-1.98,-0.802,3.06,12.4,5.42,13.6,-3.66
CCN(CC)c1ccc(C(=O)N(C)Cc2c(C)noc2C)cn1,-4.04,10.5,-4.84,-2.69,-7,10.1,-5.84,10.8,3.45,11.1,-1.15
NCC1CN(c2nc(-c3ccccc3)nc3c2CCNCC3)CCO1 (configuration not stated),-3.14,2.74,-7.79,3.51,9.32,0.798,-1.11,4.88,24,28.4,0.577
CN(Cc1ccco1)C[C@H]1OC[C@@H]2CCN(Cc3nccs3)C[C@@H]21,-6.74,16,-3.04,-3.48,5.41,-45,16.1,7.21,2.08,10,-6.67
Cc1ccc(CNC(=O)Cn2ncc3c2c(C)nn3C)cc1,0.175,4,4.44,1.31,-6.68,-16.4,10.2,6.77,3.17,7.69,-8.77
COCC(=O)NCc1cc(=O)n2c(n1)CN(Cc1ccsc1)CCC2,-5.93,8.11,3.64,-0.625,-2.83,6.05,17.9,-15.7,2.16,5.13,2.68
CCC(=O)N1CCC(c2nnc(Cn3cncn3)n2C2CC2)CC1,-0.998,15.3,-1.98,12.9,5.34,16.3,17.7,0.244,-1.05,15.4,-3.53
O=C(CN1CCCCC1Cn1cncn1)NCCC1=CCCCC1 (configuration not stated),-9.27,7.59,-1.31,4.8,-2.55,-0.76,-4.5,30.9,2.46,-3.8,-6.11
COc1cccc(COCC(=O)N2CCC(CC(N)=O)CC2)c1,-3.54,7.89,-1.04,-0.0672,-6.77,5.75,0.334,23.7,5.39,12.2,-3.41
CN(C)c1cc(C(=O)NCCc2nnc(-c3ccco3)[nH]2)ccn1,-2.63,2.63,0.765,-1.33,-2.63,-4.73,5.46,0.0854,4.25,10.4,-3.29
Cn1c(CC2CCS(=O)(=O)C2)nnc1SCCOc1cccc(Cl)c1 (configuration not stated),-2.94,10.8,-5.55,20.9,4.99,3.23,14.8,-7.24,4.3,16.1,-10.4
